Hits are enriched below; roughly 4.1% of the tested compounds scored in any of these assays.
SUMO Mot1 rescue – inhibitors of SUMOylation pathway: yeast Mot1-301 growth rescue; S. cerevisiae Mot1-301 growth rescue, ATP luminescence, 38.5C; percent above DMSO median, 100 means doubled; 320,000 compounds, 1% hits; growth rescue, % at 18.8 µM; AID 2716;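 active = every valid replicate shows activation above 250% relative to neutral control wells; inactive = the rest, any valid replicate at or below 250%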
CHT inh – inhibitors of human choline transporter CHT; Q9GZV3; CHT-expressing cells, membrane potential dye, choline response; hits give low values; B-score at 10 µM; 310,000 compounds, 0.86% hits;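 active = B-score over 3 SD under the library average, and starting fluorescence ratio not unusually high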;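 also: choline stimulus applied at its EC90 after an EC20 pre-addition; B-score computed on integrated fluorescence ratio after choline addition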
Target sequence (Q9GZV3 whole entry, looked up): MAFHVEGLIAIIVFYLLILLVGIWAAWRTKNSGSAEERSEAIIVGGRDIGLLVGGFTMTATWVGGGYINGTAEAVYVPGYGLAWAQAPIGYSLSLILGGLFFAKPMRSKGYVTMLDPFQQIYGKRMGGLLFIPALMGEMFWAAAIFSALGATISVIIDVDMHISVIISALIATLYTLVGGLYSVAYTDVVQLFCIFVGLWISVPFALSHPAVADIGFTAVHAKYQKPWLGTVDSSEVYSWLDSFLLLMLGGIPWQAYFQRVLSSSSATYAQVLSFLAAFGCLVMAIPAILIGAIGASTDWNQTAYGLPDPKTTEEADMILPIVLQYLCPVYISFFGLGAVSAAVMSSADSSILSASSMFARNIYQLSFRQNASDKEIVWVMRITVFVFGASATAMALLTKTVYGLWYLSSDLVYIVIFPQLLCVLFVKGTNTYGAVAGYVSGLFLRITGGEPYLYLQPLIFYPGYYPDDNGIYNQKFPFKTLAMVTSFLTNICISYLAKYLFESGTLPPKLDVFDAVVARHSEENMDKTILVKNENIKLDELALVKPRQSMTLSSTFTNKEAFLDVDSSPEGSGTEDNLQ
MEKK2 mut-MEK5 – signal of MEK5 binding to mutant human MEKK2 PB1 domain; 290,000 compounds, 0.35% hits; AID 1530; percent response, % at 10 µM; bead flow cytometry, Alexa488-MEK5 binding to MEKK2 mutant; in the data active = percent response above about 24%, passing the limit was not always enough
CHT allo act – allosteric activators of human choline transporter CHT; Q9GZV3; CHT-expressing cells, membrane potential dye, choline EC20; hits give high values; LV-AA mutant CHT in HEK293 cells; B-score at 10 µM; 310,000 compounds, 0.49% hits; AID 488977;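 active = initial fluorescence not abnormally high and integrated response B-score, plate-corrected, over 3 SD above library mean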
MEKK2 WT-MEK5 – raises or lowers MEK5 binding to wildtype human MEKK2 PB1 domain; Q9Y2U5; bead flow cytometry, Alexa488-MEK5 binding to MEKK2 WT; actives lie on both sides; binding response (% of control), % at 10 µM; 290,000 compounds, 1.1% hits; AID 1531; in the data active = binding response below about 67% or above about 130%
MEKK3 PB1 HTS – modulators (inhibitors or enhancers) of MEK5 binding to human MEKK3 PB1 domain | binding response (% of control), % at 10 µM | AID 1529 | Q99759 | bead-based flow cytometry, Alexa488-MEK5 binding to MEKK3; actives lie on both sides; 0 = blocked by unlabeled MEK5, 100 = vehicle | 290,000 compounds, 1.4% hits;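 active = binding response more than 3 SD above or below the average of its plate-row segment, actives on both sides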;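 also: Alexa488 bead fluorescence after subtracting the streptavidin-only scavenger bead signal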
MEKK2wt confirm – raises or lowers MEK5 binding to wildtype human MEKK2, retest. 5,900 compounds, 2.4% hits. bead flow cytometry, Alexa488-MEK5 binding to MEKK2 WT; actives lie on both sides. shares compounds with MEKK3 PB1 HTS. binding response (% of control), % at 10 µM; in the data active = binding response below about 16% or above about 210%; inactive = in between
MEKK2mut confirm – signal of MEK5 binding to mutant human MEKK2, retest | shares compounds with MEKK3 PB1 HTS | bead flow cytometry, Alexa488-MEK5 binding to MEKK2 mutant | percent response, % at 10 µM | 5,900 compounds, 2% hits | AID 1893; in the data active = percent response mostly above about 71%, no sharp cut-off; inactive = mostly below about 38%;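 also: higher means compound restores mutant binding toward wildtype level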
MEKK3-MEK5 inh – MEKK3-MEK5 PB1 inhibition, single concentration confirmation; shares compounds with MEKK3 PB1 HTS; bead flow cytometry, Alexa488-MEK5 binding to MEKK3; hits give low values; binding response (% of control), % at 10 µM; 5,900 compounds, 1.8% hits; AID 1894;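 active = binding response below 72% of control, or above a set upper limit, though filed actives all read lower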;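 also: lower values mean stronger disruption of MEK5 binding to MEKK3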
Each line names hits and unclear results; the compound was inactive in the other large screens (follow-up assays come after a bar, where shown); [ ] = dose if it differs, or a comment.

CC[C@@H]1CC=C[C@H]2[C@H]1C(=O)N(Cc1ccccc1)[C@H]2c1ccc2ccccc2c1	MEKK3 PB1 HTS 79[inhibitor] (no result: SUMO Mot1 rescue, CHT inh, CHT allo act) | MEKK2wt confirm inactive | MEKK2mut confirm inactive | MEKK3-MEK5 inh inactive
COc1cc(C2C(C#N)=C(N)Oc3cc(O)ccc32)cc(OC)c1OC (centres undefined)	MEKK2 WT-MEK5 13.0[inhibitor], MEKK3 PB1 HTS 10.0[inhibitor] | MEKK2wt confirm inactive | MEKK2mut confirm inactive | MEKK3-MEK5 inh inactive
CN1CCN(CCCNC(=O)c2ccc(/C=C3\Sc4ccccc4N(Cc4ccc(F)cc4)C3=O)cc2)CC1	MEKK2 WT-MEK5 163 (no result: SUMO Mot1 rescue, CHT inh, CHT allo act) | MEKK2wt confirm inactive | MEKK2mut confirm inactive | MEKK3-MEK5 inh inactive
CCOC(=O)Cc1csc(N/N=C\c2ccc(N(C)C)cc2)n1	none
O=C(Nc1ccccc1C(=O)NCCc1ccc(O)cc1)c1ccco1	none
Cc1ccc(SCc2nc3ccccc3[nH]2)cc1	MEKK2 WT-MEK5 2.0[inhibitor], MEKK3 PB1 HTS 2.0[inhibitor] | MEKK2wt confirm inactive | MEKK2mut confirm inactive | MEKK3-MEK5 inh inactive
CN1CCN(c2ccccc2NC(=O)c2ccc(-c3ccc(Cl)c(Cl)c3)o2)CC1	MEKK2 WT-MEK5 139 | MEKK2wt confirm inactive | MEKK2mut confirm inactive | MEKK3-MEK5 inh inactive
O=C(Cn1cc(/C=N/NC(=O)c2cccc3ccccc23)c2ccccc21)Nc1ccc(F)cc1	MEKK2 WT-MEK5 38[inhibitor], MEKK3 PB1 HTS 38[inhibitor] | MEKK2wt confirm inactive | MEKK2mut confirm inactive | MEKK3-MEK5 inh inactive
S=C(Nc1ccc(Br)cc1)NC1CCCCC1	MEKK3 PB1 HTS 151 | MEKK2wt confirm inactive | MEKK2mut confirm inactive | MEKK3-MEK5 inh inactive
CN(C)S(=O)(=O)c1cccc(NC(=O)c2ccc(N3CCOCC3)c([N+](=O)[O-])c2)c1	none
Cc1c(/C=N\NC(=O)C2COc3ccccc3O2)c2ccccc2n1C (centres undefined)	MEKK2 WT-MEK5 26[inhibitor] | MEKK2wt confirm inactive | MEKK2mut confirm inactive | MEKK3-MEK5 inh inactive
CCCCSc1cc(=O)[nH]c(N)n1	MEKK3 PB1 HTS 70[inhibitor] | MEKK2wt confirm inactive | MEKK2mut confirm inactive | MEKK3-MEK5 inh inactive
Cc1cccc(OCCCC(=O)NCCc2ccccc2)c1	MEKK3 PB1 HTS 137 | MEKK2wt confirm inactive | MEKK2mut confirm inactive | MEKK3-MEK5 inh inactive
CCOC(=O)NNc1ccccc1	none
Cc1ccc(CNC(=O)c2ccccc2NC(=O)CN2CC(C)OC(C)C2)cc1 (centres undefined)	none
CC1CCCC(C)N1C(=O)COC(=O)c1cc(=O)[nH]c2ccccc12 (centres undefined)	none (no result: CHT inh, MEKK2 mut-MEK5, CHT allo act, MEKK2 WT-MEK5, MEKK3 PB1 HTS)
CC(NC(=O)C(C)(C)C)c1nc2ccccc2n1C (centres undefined)	MEKK2 WT-MEK5 0.0[inhibitor], MEKK3 PB1 HTS 0.0[inhibitor] | MEKK2wt confirm inactive | MEKK2mut confirm inactive | MEKK3-MEK5 inh inactive
Cc1cccc(NC(=S)NCc2ccc3c(c2)cc(C)n3C)c1C	MEKK2 WT-MEK5 66[inhibitor], MEKK3 PB1 HTS 78[inhibitor] | MEKK2wt confirm inactive | MEKK2mut confirm inactive | MEKK3-MEK5 inh inactive
CC(C)(c1ccccc1)c1ccc(OCC(O)CNC2CCN(Cc3ccccc3)CC2)cc1 (centres undefined)	MEKK2 mut-MEK5 62.0, MEKK2 WT-MEK5 252.0 | MEKK2wt confirm inactive | MEKK2mut confirm inactive | MEKK3-MEK5 inh inactive
COc1ccc(-c2sc(Nc3ccccc3)n[n+]2-c2ccccc2)cc1Br	none (no result: MEKK2 mut-MEK5, MEKK2 WT-MEK5, MEKK3 PB1 HTS)
CCc1ccc(CN(C)C(C)C(=O)NCc2ccccc2)cc1 (centres undefined)	none
CCOc1ccc(CCNC(=O)C(C)n2nc(C)n3c(cc4occc43)c2=O)cc1OCC (centres undefined)	MEKK2 WT-MEK5 69[inhibitor] | MEKK2wt confirm inactive | MEKK2mut confirm inactive | MEKK3-MEK5 inh inactive
CCOC(=O)Cc1csc(N/N=C\c2cccc(Br)c2)n1	none (no result: MEKK2 mut-MEK5, MEKK2 WT-MEK5, MEKK3 PB1 HTS)
COCCCNc1ccnc2c(Cl)cccc12	none
Cc1csc(NC(=O)CSc2nnc(Cn3c(=O)sc4ccccc43)n2-c2ccccc2)n1	none
CCOP(=O)(c1ccccc1)C(O)c1ccc([N+](=O)[O-])cc1 (centres undefined)	none
Cn1c(CS(=O)Cc2c(Cl)cccc2Cl)nnc1SCc1ccc(Cl)cc1 (centres undefined)	MEKK3 PB1 HTS 34.0[inhibitor] | MEKK2wt confirm inactive | MEKK2mut confirm inactive | MEKK3-MEK5 inh inactive
COc1ccc(N=C2NC(=O)/C(=C/c3ccc(O)c(OC)c3)S2)cc1	MEKK3 PB1 HTS 146 | MEKK2wt confirm inactive | MEKK2mut confirm inactive | MEKK3-MEK5 inh inactive
Cc1nn(-c2ccccc2)c(C)c1/C=N/n1c(-c2ccncc2)n[nH]c1=S	none
O=C(NCCOC(=O)c1ccc(Cl)cc1)c1cccnc1	none
COc1ccc(COc2cc(-c3cccc(OC)c3)nc3ccc(NC(=O)c4ccc(C)cc4)cc23)cc1	MEKK2 WT-MEK5 1.0[inhibitor], MEKK3 PB1 HTS 1.0[inhibitor] | MEKK2wt confirm inactive | MEKK2mut confirm inactive | MEKK3-MEK5 inh inactive
N/C(=N\N=C\c1ccco1)SC1CC(=O)N(c2ccc(C(=O)O)cc2)C1=O (centres undefined)	MEKK3 PB1 HTS 135.0 | MEKK2wt confirm inactive | MEKK2mut confirm inactive | MEKK3-MEK5 inh inactive
O=C(COC(=O)COc1ccccc1)Nc1ccccc1OC(F)F	MEKK3 PB1 HTS 72[inhibitor] | MEKK2wt confirm inactive | MEKK2mut confirm inactive | MEKK3-MEK5 inh inactive
Oc1cccc(NC(=S)Nc2ccc(SC(F)F)cc2)c1	none
CCCNC(=O)CSC1=N/C(=C/c2ccc(F)cc2)C(=O)N1CC	none
c1ccc(CNc2nc(NCc3ccccc3)c3ccccc3n2)cc1	MEKK2 mut-MEK5 140.0, MEKK2 WT-MEK5 262.0 | MEKK2wt confirm 256.0 | MEKK2mut confirm 116.0 | MEKK3-MEK5 inh inactive
CCOC(=O)C(NC(=O)Nc1ccc(Cl)cn1)(Oc1ccccc1)C(F)(F)F (centres undefined)	MEKK3 PB1 HTS 153 | MEKK2wt confirm inactive | MEKK2mut confirm inactive | MEKK3-MEK5 inh inactive
COc1cc(NC(=O)c2ccccc2)c(OC)cc1Cl	none
Nn1cnc2c(c1=O)C1(CCCCC1)Cc1ccccc1-2	MEKK3 PB1 HTS 141.0 | MEKK2wt confirm inactive | MEKK2mut confirm inactive | MEKK3-MEK5 inh inactive

Screens: PubChem, several laboratories
